# Values joined by “and” are separate entries in the source; they are usually repeats but may differ in a detail not shown here. Identical values can stand only once. Inconclusive results are not listed. Unmarked numbers belong to inactive results. Active and inactive are the calls of the source. The call rests on the fitted dose curve; in most records, active means well fitted cell-killing curve with a large enough effect; inconclusive means small, poorly fitted or top-dose-only effect, or effect the other way; inactive means no such curve, though single readings can be large or run the other way.
# Assay: Viability qHTS for spleen associated tyrosine kinase inhibitor (SYKi) drug resistant MV4-11 cells (AID 1963824); further: nearly all actives have a fitted effect of over 35% in size
# Conditions: SYKi-resistant MV4-11 viability, CellTiter-Glo, 72 h; series mostly up to 45 µM; viability, % of control: at the top concentration
# Text: Department of Medicine, Hematology/Oncology
# University Hospital Frankfurt, Germany.
# Trials have shown promising clinical activity of the selective SYK inhibitor entospletinib in patients with high expressing HOXA9/MEIS1 acute leukemias. As the development of resistance mechanisms is a common problem in the use of targeted drugs, we performed a chemical library screen to identify drug sensitivities in SYK inhibitor resistant AML cells. […] Glucocorticoids are potent immunosuppressants which work in part by inhibiting the transcription of cytokine genes.
# Described herein is a viability screen to look for activity in the SYK inhibitor drug resistant cell line against four NCATS compound libraries (MIPE 5.0, NPC, NPACT, and Kinase) totaling 11372 compounds. Active hits were reacquired for confirmation and further secondary assay testing.
# SEQUENCE No. (e.g., 1, 2, 3, etc.); […] (e.g., Cells, Incubation, Reagent, etc.); VALUE; DESCRIPTION.
# 1; Media; 2uL; white, solid-bottom Corning assay plate.
# 2; Compounds; 23nL; Echo acoustic dispenser.
# 3; Cell; 5uL; 500 cells per well.
# 4: Incubation; 72hr; 37 C, 5% CO2, 95% humidity.
# 5; Reagent; 3uL; CellTiter-Glo reagent (Promega).
# 6; Incubation; 10min; room temperature.
# 7; Detection; Luminescence; ViewLux plate reader (PerkinElmer).
# NOTES (numbers refer to Sequence numbers above
# 1. Quantitative high-throughput screening (qHTS) of small molecule compounds was conducted on drug resistant SYKi MV4-11 cell line.
# 2. Twenty-three nanoliter of small molecule compounds were added to each assay plates using the Echo acoustic dispenser (Beckman Coulter).
# 3. Cells were seeded into the assay plates at a final density of 500 cells in 5uL of media per well using the Multidrop Combi dispenser.
# 4. Plates were covered with stainless steel gasketed lids and incubated for 72 hours at standard cell culture conditions.
# 5. Viability was assessed by adding 3uL of CellTiter-Glo detection reagent (Promega).
# 6. Plates were covered with gasket lids and incubated for 10 minutes at room temperature.
# 7. Luminescence was measured on a ViewLux plate reader (PerkinElmer).
# Potency means the concentration at half of the fitted maximal effect.
SMILES,Potency,"viability, % of control"
CC(C)(O)/C=C/C(=O)[C@](C)(O)[C@H]1[C@H](O)C[C@@]2(C)[C@@H]3CC=C4[C@@H](C[C@H](O[C@@H]5O[C@H](CO)[C@@H](O)[C@H](O)[C@H]5O)C(=O)C4(C)C)[C@]3(C)C(=O)C[C@]12C,6.11 µM (active),–
CO[C@@]1(NC(=O)CSC[C@@H](N)C(=O)O)C(=O)N2C(C(=O)O)=C(CSc3nnnn3C)CS[C@@H]21,–,104%
OCC1OC(Oc2cc(O)c3c(c2)OC(c2ccc(O)cc2)C(O)C3)C(O)C1O (stereo not given),–,80.8% [at 17.3 µM]
COc1ccc([C@@]2(O)c3c(ccc4c3OC(C)(CCC=C(C)C)C=C4)NC(=O)[C@@H]2OC)cc1 (stereo not given in full),–,21.9% [at 17.3 µM]
CN1[C@@H]2CC[C@H]1CC(OC(=O)C(CO)c1ccccc1)C2 (stereo not given in full),–,93.4%
CC1(C)CC2C(O)c3cocc3CC(C)(O)C2C1 (stereo not given),–,69.1%
OC[C@H]1O[C@@H](n2cnc3c2NC=NC[C@H]3O)C[C@@H]1O,inactive,–
CC(C)C(=O)OCc1cccc(OC(=O)[C@@H]2N3C(=O)[C@@H](NC(=O)Cc4ccccc4)[C@H]3SC2(C)C)c1,7.5 µM (active),–
CCc1cc(/C(C)=N/OCc2ccc(C3CCCCC3)c(C(F)(F)F)c2)ccc1CN1CC(C(=O)O)C1,14.8 µM (active),–
O=C(Nc1ccc2[nH]nc(-c3ccncc3)c2c1)[C@@H]1CCN(CC(=O)N2CCN(c3ccc(-c4ncccn4)cc3)CC2)C1,23.1 nM (active) and 468 nM (active),–
COc1cc(C(=O)NC2CCN(C)CC2)ccc1Nc1ncc2c(n1)N(C1CCCC1)CCC(=O)N2C(C)C,4.17 µM (active),–
CC(=O)CC/C=C(\C)CC/C=C(\C)CC/C=C(\C)CCC=C(C)C,–,67.6%
Cc1[nH]c(/C=C2\C(=O)Nc3ccc(S(=O)(=O)Cc4c(Cl)cccc4Cl)cc32)c(C)c1C(=O)N1CCC[C@@H]1CN1CCCC1,1.86 µM (active),–
Cc1ccc(-c2c(C(=O)CF)n(CCCO)c3ncnc(N)c23)cc1,10.3 µM (active),–
CC(=O)O[C@H]1C[C@@H](O)C(C)(C)C2C[C@@H](OC(C)=O)[C@@]3(C)C4=CCC(C(CO)CC(O)C5OC5(C)C)[C@]4(C)CCC3[C@]21C (stereo not given in full),–,59.2% [at 17.3 µM]
C1Cc2[nH]nc(-c3nn[nH]n3)c2C1,–,57.4%
COc1cc(CCC2=NN=C(NC(=O)c3ccc(N4C[C@@H](C)N[C@@H](C)C4)cc3)C2)cc(OC)c1,1.46 µM (active),–
Nc1nc(OC(c2ccc(-c3cccc(F)c3)cc2)C(F)(F)F)cc(-c2ccc(C[C@H](N)C(=O)O)cc2)n1 (stereo not given in full),18.6 µM (active),–
CC(C)c1ccc(-c2cc(=O)c3ccccc3o2)cc1,13 µM (active),–
CC1(C)CCC2(C(=O)OC3OC(COC4OC(CO)C(O)C(O)C4O)C(O)C(O)C3O)CCC3(C)C(=CCC4C5(C)CCC(OC6OCC(O)C(O)C6O)C(C)(C)C5CCC43C)C2C1O (stereo not given),–,90.4% [at 9.25 µM]

SMILES,Potency,"viability, % of control"
CN1C(CCl)Nc2cc(Cl)c(S(N)(=O)=O)cc2S1(=O)=O (stereo not given),–,80.8%
CC(=O)O[C@]1(C(C)=O)CC[C@H]2[C@@H]3C=C(Cl)C4=CC(=O)CC[C@]4(C)[C@H]3CC[C@@]21C,11.9 µM (active),–
CC(=O)O[C@@H]1C[C@@H](OC(C)=O)C(C)(C)/C=C/[C@H](C)[C@H](OC(C)=O)[C@@]2(O)C[C@H](C)[C@H](OC(=O)c3ccccc3)[C@@H]2/C=C/1C,2.73 µM (active),–
CC[N+](CC)(CC(=O)Nc1c(C)cccc1C)Cc1ccccc1,–,86.6%
CN(C)CCOC(C)(c1ccccc1)c1ccc(Cl)cc1 (stereo not given),16.4 µM (active),–
O=c1[nH]ccc2nc(-c3ccc(CN4CCC(c5nc(-c6ccccn6)n[nH]5)CC4)cc3)c(-c3ccccc3)cc12,9.2 µM (active),–
O=C(O)[C@H](O)[C@@H](O)[C@H](O[C@@H]1O[C@H](CO)[C@H](O)[C@H](O)[C@H]1O)[C@H](O)CO,–,93.8%
C=C(C)C(=O)O[C@H]1C[C@@](C)(O)C2(O)CCC(C)(/C=C3/OC(=O)C(COC)=C31)O2 (stereo not given in full),0.453 µM (active),–
O=C(c1ccc(C(=O)N2CCC(N3CCCC3)CC2)c(Nc2ccccc2)c1)N1CCC(N2CCCC2)CC1,–,84.2%
COc1ccc(CCC(=O)c2c(O)cc(O[C@@H]3O[C@H](CO)[C@@H](O)[C@H](O)[C@H]3O[C@@H]3O[C@@H](C)[C@H](O)[C@@H](O)[C@H]3O)cc2O)cc1O,–,94.9%
C=CC(C)(CC/C=C(\C)C(=O)OC)OC1OC(COC(=O)CC(C)(O)CC(=O)O)C(O)C(O)C1O (stereo not given),–,89.9% [at 17.3 µM]
CCc1c(O)cc(O)c(C(=O)c2ccc(OCCN3CCOCC3)c(OC)c2)c1CC(=O)N(CCOC)CCOC,0.235 µM (active),–
O=Cc1ccc(O)c(O)c1O,–,92.6%
C(#Cc1cccc(CN2CCOCC2)c1)CCN1CCCCC1,–,85.2%
CC1(C)CCC(C)(C)c2cc([C@@H](O)C(=O)Nc3ccc(C(=O)O)cc3F)ccc21,5.17 µM (active),–
Nc1nc(COC(=O)c2ccc([N+](=O)[O-])cc2)nc(Nc2ccccc2)n1,–,40.7%
O=C(Nc1ccn(Cc2ccc(O)cc2C(F)(F)F)n1)c1c(F)cccc1F,13 µM (active),–
CCOc1ccc(C(=O)OCCN(CC)CC)cc1,–,82.2%
Cc1cc(C(=O)N2CCN(c3cccc(Cl)c3)CC2)n(-c2ccccc2)n1,1.46 µM (active),–
O=C(Nc1cnn2ccc(N3CCC[C@@H]3c3cc(F)ccc3F)nc12)N1CC[C@H](O)C1,–,72%
